The nature of assay [1]: CCTE_Harrill_HTTr_Apoptosis_PRF_DMEM_12hr: (Pilot) CCTE's 12-hour Apoptosis Assessment for the High-Throughput Transcriptomics (HTTr) Platform, in MCF-7 cells cultured in phenol red-free DMEM + 10% charcoal-stripped fetal bovine serum, Harrill Lab (AID 2283985). From the text:
(§1) This is a cell-based assay that evaluates apoptosis using high content imaging to evaluate activation of caspase-3/7 using the CellEvent Caspase 3/7 Green detection reagent in 384-well format.One of seven assay components measured from the CCTE_Harrill_HTTr_Apoptosis assay. This was part of a pilot experiment. This is a cell-based assay that evaluates apoptosis in MCF-7 cells cultured in phenol red-free DMEM + 10% charcoal-stripped fetal bovine serum. High content imaging is used to evaluate activation of caspase-3/7 using the CellEvent Caspase 3/7 Green detection reagent. Measurements are taken at 12 hours after chemical dosing in 384-well format.The assay component endpoint CCTE_Harrill_HTTr_Apoptosis_PRF_DMEM_12hr was analyzed with bidirectional fitting relation to DMSO as the negative control and baseline of activity. Using a type of viability reporter, gain-of-signal activity can be used to evaluate activation of caspase-3/7 using the CellEvent Caspase 3/7 Green detection reagent to understand changes in apoptosis. To generalize the intended target to other relatable targets, this assay endpoint is annotated to cell cycle, where the subfamily is apoptosis.
Chemicals were tested in MCF7 cells in an eight point dilution series with a twelve hour exposure duration.

Assay [2] in a line: CCTE_Harrill_HTTr_Apoptosis_PRF_DMEM_24hr: (Pilot) CCTE's 24-hour Apoptosis Assessment for the High-Throughput Transcriptomics (HTTr) Platform, in MCF-7 cells cultured in phenol red-free DMEM + 10% charcoal-stripped fetal bovine serum, Harrill Lab (AID 2283986).
Source text: as §1, with “24” for “12”, “CCTE_Harrill_HTTr_Apoptosis_PRF_DMEM_24hr” for “CCTE_Harrill_HTTr_Apoptosis_PRF_DMEM_12hr”
Chemicals were tested in MCF7 cells in an eight point dilution series with a twenty-four hour exposure duration.

The nature of assay [3]: CCTE_Simmons_MITO_basal_resp_rate: CCTE's HepG2 Seahorse XF Respirometric Screening Assay at Basal Respiratory State, Simmons Lab (AID 2284001). The conditions noted are these: actives raise or lower the signal. In a few lines: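 Readout is oxygen consumption rate after test compound injection, measured by Seahorse XF in HepG2 cells. Seven concentrations from 125 nM up to 100 uM final are tested, and activity in either direction is fitted against DMSO.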

The nature of assay [4]: CCTE_Simmons_MITO_max_resp_rate: CCTE's HepG2 Seahorse XF Respirometric Screening Assay at Maximal Respiratory State [uncoupled], Simmons Lab (AID 2284002). The conditions noted are these: actives raise or lower the signal. The essentials:
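Uncoupled (FCCP) respiration of HepG2 cells served as the endpoint, with measurements at 6-minute intervals across a 72-minute run and compounds dosed at 7 concentrations up to 100 uM final.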

Assay [5] in a line: CCTE_Simmons_MITO_inhib_resp_rate: CCTE's HepG2 Seahorse XF Respirometric Screening Assay at Inhibited Respiratory State [full ETC block], Simmons Lab (AID 2284006). The conditions noted are these: actives raise or lower the signal. The essentials: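 This endpoint is the respiration rate remaining after rotenone/antimycin A block, in HepG2 cells on a Seahorse XF96. Chemicals spanned 125 nM–100 uM final, in three biological replicates. OCR was read every 6 minutes for 72 minutes and compared with DMSO vehicle.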

The next assay concerns DIO1 (gene 1733). The experiment in a line: CCTE_GLTED_hDIO1: CCTE's human Deiodinase 1 (DIO1) Inhibition Assay, Great Lakes Toxicology and Ecology Division (GLTED) Lab (AID 2283987; active means hit-call score of the fitted dose curve at least 0.9, where 1 is the maximum;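 further: isolated human DIO1 enzyme in a cell-free setup rather than cells; enzyme activity read as free iodide liberated from substrate via Sandell-Kolthoff colorimetry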). The essentials: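 Chemicals are tested on human DIO1 without cells for 3 h. Uninhibited enzyme frees iodide, which speeds cerium(IV) reduction by arsenic and is read by spectrophotometry.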
Assay [6] deals with Nucleoli Translocation, AR (gene 367) (UniProt P10275). The experiment in a line: UPITT_HCI_U2OS_AR_TIF2_Nucleoli_Antagonist: University of Pittsburgh U2OS Androgen Receptor-Transcriptional Intermediary Factor 2 (AR-TIF2) Antagonism High Content Imaging Assay for Nucleoli Translocation (AID 2283997; active means hit-call score of the fitted dose curve at least 0.9, where 1 is the maximum). The essentials:
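An antagonist-mode imaging screen: engineered U2OS (AR-RFP, TIF2-GFP) exposed to 20 uM compound, 0.2% DMSO. Activity reflects nucleolar red fluorescence change relative to DHT baseline.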

Assay [7] has the same target. The experiment in a line: UPITT_HCI_U2OS_AR_TIF2_Nucleoli_Agonist: University of Pittsburgh U2OS Androgen Receptor-Transcriptional Intermediary Factor 2 (AR-TIF2) Agonism High Content Imaging Assay for Nucleoli Translocation (AID 2283998; active means hit-call score of the fitted dose curve at least 0.9, where 1 is the maximum). The essentials:
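High-content images quantify nucleolar accumulation of RFP-fused AR in cells also expressing GFP-TIF2; the endpoint is fitted as signal gain versus DMSO controls across final concentrations of 0.195 to 50 uM.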

Assay [8] concerns the target Ratio of Nucleoli Translocation and Cytoplasm, AR (gene 367) (UniProt P10275). The experiment in a line: UPITT_HCI_U2OS_AR_TIF2_Nucleoli_Cytoplasm_Ratio_Antagonist: University of Pittsburgh U2OS Androgen Receptor-Transcriptional Intermediary Factor 2 (AR-TIF2) Antagonism High Content Imaging Assay for Ratio of Nucleoli Translocation and Cytoplasm (AID 2283999; active means hit-call score of the fitted dose curve at least 0.9, where 1 is the maximum;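 further: antagonists lower the DHT-driven ratio of nucleolar to cytoplasmic red signal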). The essentials: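 High-content imaging of red fluorescence ratio, nucleoli versus cytoplasm, in U2OS expressing AR-RFP and TIF2-GFP, fitted relative to DHT. Compounds tested once at 20 uM final, then 0.195 to 50 uM final in serial dilution.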

Assay [9] shares this target. The experiment in a line: UPITT_HCI_U2OS_AR_TIF2_Nucleoli_Cytoplasm_Ratio_Agonist: University of Pittsburgh U2OS Androgen Receptor-Transcriptional Intermediary Factor 2 (AR-TIF2) Agonism High Content Imaging Assay for Ratio of Nucleoli Translocation and Cytoplasm (AID 2284000; active means hit-call score of the fitted dose curve at least 0.9, where 1 is the maximum;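 further: hits raise the red nucleolar to cytoplasm ratio above vehicle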). The essentials: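 Primary screen at 20 uM final (0.2% DMSO), then triplicate confirmation and dose-response from 0.195 to 50 uM final (0.5% DMSO). Cells: U2OS with AR-RFP and TIF2-GFP. Endpoint is the nucleoli/cytoplasm red-fluorescence ratio, gain-of-signal vs DMSO.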

The record followed here is PubChem BioAssay (EPA / NIEHS).

Inconclusive results are not listed. Calls of active or inactive are those of the source. How the source made its calls, unless noted: active means hit-call score of the fitted dose curve at least 0.9, where 1 is the maximum; inactive means score below 0.9.

Ratio of Nucleoli Translocation and Cytoplasm, AR (gene 367), sequence (P10275 whole entry, looked up): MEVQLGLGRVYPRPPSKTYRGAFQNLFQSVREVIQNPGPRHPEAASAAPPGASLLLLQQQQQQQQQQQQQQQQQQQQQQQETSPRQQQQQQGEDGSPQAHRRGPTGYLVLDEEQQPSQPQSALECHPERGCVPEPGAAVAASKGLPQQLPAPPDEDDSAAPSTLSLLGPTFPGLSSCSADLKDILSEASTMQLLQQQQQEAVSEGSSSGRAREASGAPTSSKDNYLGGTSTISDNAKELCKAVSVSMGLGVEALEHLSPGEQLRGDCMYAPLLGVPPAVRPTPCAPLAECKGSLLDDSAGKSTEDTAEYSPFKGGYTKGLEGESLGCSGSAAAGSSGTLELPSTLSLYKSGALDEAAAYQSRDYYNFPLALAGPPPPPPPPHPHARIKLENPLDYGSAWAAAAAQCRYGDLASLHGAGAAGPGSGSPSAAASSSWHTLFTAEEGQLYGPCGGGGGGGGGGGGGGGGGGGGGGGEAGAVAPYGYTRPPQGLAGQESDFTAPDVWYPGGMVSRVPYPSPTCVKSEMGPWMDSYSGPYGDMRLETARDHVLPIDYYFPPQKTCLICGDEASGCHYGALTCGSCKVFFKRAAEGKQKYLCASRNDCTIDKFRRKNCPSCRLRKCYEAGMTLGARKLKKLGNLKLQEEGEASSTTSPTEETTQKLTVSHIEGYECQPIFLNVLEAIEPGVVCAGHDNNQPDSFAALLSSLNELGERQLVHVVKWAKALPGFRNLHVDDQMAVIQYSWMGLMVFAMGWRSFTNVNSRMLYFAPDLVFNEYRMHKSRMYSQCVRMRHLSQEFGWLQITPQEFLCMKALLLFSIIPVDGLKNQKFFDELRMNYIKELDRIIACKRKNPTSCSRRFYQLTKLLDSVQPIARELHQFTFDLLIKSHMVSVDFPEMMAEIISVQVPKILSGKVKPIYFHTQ
Nucleoli Translocation, AR (gene 367), sequence (P10275 whole entry, looked up): as above

In the case of `CCOC(=O)C(C)OC(=O)c1cc(Oc2ccc(C(F)(F)F)cc2Cl)ccc1[N+](=O)[O-]` (stereo unspecified), the outcome in assay [1] and in assay [2] was inactive.

For `Cc1c(COC(=O)[C@@H]2[C@H](/C=C(\Cl)C(F)(F)F)C2(C)C)cccc1-c1ccccc1`, the outcome in assay [1], in assay [2], in assay [3], in [4] and in assay [5] was inactive.

`CC(C)=CC1C(C(=O)OCc2coc(Cc3ccccc3)c2)C1(C)C` (stereo unspecified): the result in assay [3], in [4] and in [5] was inactive.

Regarding `CCOP(=S)(OCC)Oc1nc(Cl)n(C(C)C)n1`, the results for the AC50 in assay [3] and in assay [4] were 29.3 µM (active) and 38.5 µM (active), respectively. For the same compound, the compound was called inactive in assay [5].

On to `CC1(C)C(C=C(Cl)Cl)C1C(=O)OC(C#N)c1cccc(Oc2ccccc2)c1` (stereo unspecified), for which the result in [1], in assay [2], in assay [3], in assay [4] and in assay [5] was inactive.

For the compound `COCC(C)N(C(=O)CCl)c1c(C)csc1C` (stereo unspecified), the AC50 (as a rule, the midpoint of the concentration-response curve, whichever way the signal moves) in assay [3] was 55.3 µM (active). For the same compound, the compound was called inactive in assay [4] and in assay [5].

Regarding `OC(c1ccc(Cl)cc1)(c1ccc(Cl)cc1)C(Cl)(Cl)Cl`, in the assay with DIO1 (gene 1733), the AC50 is 70.4 µM (active).

For `O=C1C2CC=CCC2C(=O)N1SC(Cl)(Cl)Cl` (stereo unspecified), the AC50 in the assay with DIO1 (gene 1733) was 53.8 µM (active); in assay [3], 59.9 µM (active); in assay [4] it was 67.8 µM (active). In addition, in [5], the compound was called inactive.

As for `CCCCC(O)(Cn1cncn1)c1ccc(Cl)cc1Cl` (stereo unspecified), the concentration at half-maximal activity (AC50) in assay [6] was 62.7 µM (active); in [7] it was 78.4 µM (active); in assay [9], 77.3 µM (active); in [3] it was 41 µM (active); in [4] it was 60.5 µM (active). In addition, the outcome in [8] and in [5] was inactive.

Consider `CCN(CC)c1nc(C)cc(OP(=S)(OC)OC)n1`, for which the outcome in assay [3], in [4] and in assay [5] was inactive.

Take `CC1(C)CCC(=Cc2ccc(Cl)cc2)C1(O)Cn1cncn1` (stereo unspecified): the concentration at half-maximal activity (AC50) was 2.9 µM (active) in assay [6], 9.87 µM (active) in assay [7] and 15.9 µM (active) in assay [9]. Besides, the outcome in [8] was inactive.

For the compound `CCSC(=O)N1CCCCCC1`, the compound was called inactive in [3], in assay [4] and in [5].

As for `C=CCOC(=O)C(C)(C)OC(=O)c1cc(-n2c(=O)cc(C(F)(F)F)n(C)c2=O)ccc1Cl`, the outcome in assay [1] and in assay [2] was inactive.

`CCCCOCN(C(=O)CCl)c1c(CC)cccc1CC`: the results for the half-maximal activity concentration (AC50) (in the assay on DIO1 (gene 1733); in [6]; in assay [8]) were 37.9 µM (active), 19 µM (active) and 11 µM (active), respectively. Also, the compound was classed as inactive in [7] and in [9].

On to `Nc1c(Cl)c(F)nc(OCC(=O)O)c1Cl`, for which the outcome in [7], in assay [8], in [9], in assay [3], in assay [4] and in assay [5] was inactive.

Regarding `CCN(CC)C(=O)C(C)Oc1cccc2ccccc12` (stereo unspecified), in assay [3], the compound was classed as inactive. In assay [4], the AC50 was 32.7 µM (active).

As to `COc1ccc(-c2ccccc2)cc1NNC(=O)OC(C)C`, the result in [6], in [7], in assay [8], in [9], in [3] and in assay [4] was inactive. Also, in assay [5], the result was inactive.

Regarding `Cn1c(-c2ccccc2)cc(-c2ccccc2)[n+]1C`, the AC50 in assay [3] was 41.9 µM (active); in assay [4] it was 20 µM (active). In assay [5], the outcome was inactive.

As for `N#Cc1c[nH]cc1-c1cccc2c1OC(F)(F)O2`, the concentration at half-maximal activity (AC50) in [3] was 77.1 µM (active). In addition, the compound was called inactive in [5].

In the case of `COP(=S)(OC)SCn1nnc2ccccc2c1=O`, the concentration at half-maximal activity (AC50) in the assay on DIO1 (gene 1733) is 47.3 µM (active); in assay [6], 31.4 µM (active). Besides, the result in assay [7] and in assay [8] was inactive.

As to `Cc1ccc(N=CN(C)C=Nc2ccc(C)cc2C)c(C)c1`, the result in [3], in assay [4] and in assay [5] was inactive.

For `CCOc1cc(C(C)(C)C)ccc1C1COC(c2c(F)cccc2F)=N1` (stereo unspecified), the outcome in assay [6] was inactive.

As for `COCc1cnc(C2=NC(C)(C(C)C)C(=O)N2)c(C(=O)O)c1` (stereo unspecified), the compound was called inactive in [6], in assay [7] and in [9].

Take `COC(=O)c1c(C(F)F)nc(C(F)(F)F)c(C2=NCCS2)c1CC(C)C`: the outcome in assay [6], in assay [7] and in assay [9] was inactive.

Turning to `CCNP(=S)(OC)O/C(C)=C/C(=O)OC(C)C` (stereo unspecified), the AC50 in assay [3] was 37.9 µM (active); in [4], 18.1 µM (active). Besides, the compound was called inactive in assay [5].

Turning to `Clc1cccc(C(Cl)(Cl)Cl)n1`, the compound was called inactive in assay [6], in assay [7] and in assay [9].

Consider `CCOP(=O)(OCC)Oc1nc(Cl)c(Cl)cc1Cl`, for which the compound was classed as inactive in assay [6], in [9] and in [5]. Further, the results for the AC50 in [3] and in assay [4] were 29.6 µM (active) and 49.8 µM (active), respectively.

Regarding `COC(=O)N(C(=O)N1CO[C@@]2(C(=O)OC)Cc3cc(Cl)ccc3C2=N1)c1ccc(OC(F)(F)F)cc1`, the call in assay [6], in assay [8] and in assay [9] was inactive.

In the case of `CC(C)(C)C(=O)C(Oc1ccc(Cl)cc1)n1cncn1` (stereo unspecified), the figures for the half-maximal activity concentration (AC50) in [3] and in [4] were 40.6 µM (active) and 47.2 µM (active), respectively. Further, the outcome in [5] was inactive.

With `CC(C)N1C(=O)N(c2ccccc2)CSC1=NC(C)(C)C`, the result in assay [6], in assay [7], in [8], in assay [9], in [3] and in assay [4] was inactive. For the same compound, the call in assay [5] was inactive.

Consider `CCOc1nc(F)cc2nc(S(=O)(=O)Nc3c(Cl)cccc3Cl)nn12`, for which, in the assay on DIO1 (gene 1733), the AC50 was 38.8 µM (active).

As to `Cc1cnc(C2=NC(C)(C(C)C)C(=O)N2)c(C(=O)O)c1` (stereo unspecified), the compound was classed as inactive in [6], in assay [7] and in assay [9].

For the compound `CO/N=C(/C1=NOCCO1)c1ccccc1Oc1ncnc(Oc2ccccc2Cl)c1F`, the AC50 in [3] was 6.74 µM (active); in [4], 4.35 µM (active); in [5] it was 6.67 µM (active).

As for `COCC(=O)N(c1c(C)cccc1C)C(C)C(=O)OC` (stereo unspecified), the AC50 in assay [3] was 36.2 µM (active). Besides, the result in [4] and in assay [5] was inactive.

On to `CCCCC(C#N)(Cn1cncn1)c1ccc(Cl)cc1` (stereo unspecified), for which the result in [3], in assay [4] and in assay [5] was inactive.
